Several values for one entry are separate records, joined by “and”; a condition that tells them apart may be missing. Equal values may be shown once. Hit rate of the full screen: of about 5,500 compounds, about 2,000 (36%) were called active. Inconclusive results (about 18%) are left out. Rule as the data show it: active = normalized growth mostly below about 0.91 (no sharp cut-off); inconclusive = no clear call, values can overlap the other calls; inactive = mostly above about 0.92. The list shows a part of the results.
Experiment: chemical genetic growth profiling, strain panel (AID 1159580);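 also: tested at 20 µM; growth read once vehicle control cultures reached saturation at 30 °C; 1 = growth at the plate median or of vehicle wells; lower values mean less growth of the strain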
Details: S. cerevisiae deletion strains, growth OD

Measured: normalized growth

CN(C)CC[C@H](c1ccc(Cl)cc1)c1ccccn1
inactive: locus YAL013W, strain DEP1, active compounds read low 0.997 | locus YAL021C, strain ccr4, active compounds read low 0.99 | locus YAL026C, strain drs2, active compounds read low 1.01 | locus YAL030W, strain snc1, active compounds read low 1 | locus YBL061C, strain skt5, active compounds read low 1.01 | locus YBR009C, strain hhf1, active compounds read low 1.01 | locus YBR021W, strain FUR4, active compounds read low 0.995 | locus YBR023C, strain chs3, active compounds read low 0.996 | locus YBR171W, strain sec66, active compounds read low 0.998 | locus YBR229C, strain ROT2, active compounds read low 1 | locus YBR231C, strain swc5, active compounds read low 0.989 | locus YBR279W, strain paf1, active compounds read low 1.01 | locus YCL011C, strain gbp2, active compounds read low 0.993 | locus YCL016C, strain dcc1, active compounds read low 1.02 | locus YCL029C, strain bik1, active compounds read low 1 | locus YCL061C, strain MRC1, active compounds read low 1 | locus YCL069W, strain vba3, active compounds read low 1 | locus YCR088W, strain abp1, active compounds read low 0.989 | locus YDL005C, strain med2, active compounds read low 0.992 | locus YDL035C, strain GPR1, active compounds read low 1.02 | locus YDL040C, strain nat1, active compounds read low 1.01 | locus YDL074C, strain BRE1, active compounds read low 1.01 | locus YDL101C, strain DUN1, active compounds read low 0.998 | locus YDL134C, strain PPH21, active compounds read low 0.996 | locus YDL185W, strain tfp1, active compounds read low 0.985 | locus YDL192W, strain arf1, active compounds read low 1 | locus YDR001C, strain nth1, active compounds read low 0.999 | locus YDR069C, strain doa4, active compounds read low 1.01 | locus YDR101C, strain arx1, active compounds read low 0.998 | locus YDR137W, strain rgp1, active compounds read low 1.03 | locus YDR150W, strain NUM1, active compounds read low 1.01 | locus YDR159W, strain sac3, active compounds read low 1 | locus YDR162C, strain NBP2, active compounds read low 1.01 | locus YDR195W, strain ref2 1.01 | locus YDR297W, strain sur2, active compounds read low 1.01 | locus YDR318W, strain mcm21, active compounds read low 0.985 | locus YDR334W, strain swr1, active compounds read low 1 | locus YDR335W, strain msn5, active compounds read low 1 | locus YDR388W, active compounds read low 0.991 | locus YDR392W, strain spt3, active compounds read low 1.01 | locus YDR502C, strain sam2, active compounds read low 1.01 | locus YEL003W, strain gim4, active compounds read low 1.01 | locus YEL037C, strain rad23, active compounds read low 0.992 | locus YEL061C, strain CIN8 (second series), active compounds read low 1 | locus YEL061C, strain CIN8, active compounds read low 1 | locus YER015W, strain faa2, active compounds read low 1.01 | locus YER016W, strain bim1, active compounds read low 0.99 | locus YER110C, active compounds read low 0.98 | locus YER111C, strain swi4, active compounds read low 0.994 | locus YER155C, strain BEM2 (second series), active compounds read low 1.01 | locus YER155C, strain BEM2, active compounds read low 1 | locus YER167W, strain BCK2, active compounds read low 1.01 | locus YFR010W, strain ubp6, active compounds read low 0.991 | locus YGL078C, strain dbp3, active compounds read low 1 | locus YGL086W, strain mad1, active compounds read low 1.01 | locus YGL167C, strain pmr1, active compounds read low 0.985 | locus YGL173C, strain kem1, active compounds read low 0.998 | locus YGL227W, strain vid30, active compounds read low 1.01 | locus YGL240W, strain doc1, active compounds read low 1.01 | locus YGL248W, strain PDE1, active compounds read low 0.997 | locus YGL253W, strain hxk2, active compounds read low 1.01 | locus YGR078C, strain PAC10, active compounds read low 1.01 | locus YGR135W, strain pre9, active compounds read low 1 | locus YGR229C, strain SMI1, active compounds read low 1.01 | locus YGR252W, strain gcn5, active compounds read low 0.959 | locus YHR013C, strain ard1, active compounds read low 1.01 | locus YHR027C, strain rpn1, active compounds read low 0.998 | locus YHR030C, strain SLT2, active compounds read low 1 and 0.993 | locus YHR079C, strain IRE1 (second series), active compounds read low 0.993 | locus YHR079C, strain IRE1, active compounds read low 1 | locus YHR094C, strain hxt1, active compounds read low 0.99 | locus YHR129C, strain ARP1, active compounds read low 0.999 | locus YHR142W, strain chs7, active compounds read low 1.02 | locus YHR200W, strain rpn10, active compounds read low 0.992 | locus YIL066C, strain RNR3, active compounds read low 1.01 | locus YIL073C, strain SPO22, active compounds read low 0.992 | locus YIL125W, strain kgd1, active compounds read low 0.999 | locus YIR030C, strain dcg1, active compounds read low 0.991 | locus YJL092W, strain hpr5, active compounds read low 1.01 | locus YJL095W, strain BCK1 (second series), active compounds read low 0.997 | locus YJL095W, strain BCK1, active compounds read low 1 | locus YJL115W, strain asf1, active compounds read low 1.01 | locus YJL129C, strain trk1, active compounds read low 1.01 | locus YJL134W, strain LCB3, active compounds read low 1.01 | locus YJL154C, strain vps35, active compounds read low 1.01 | locus YJL164C, strain tpk1, active compounds read low 0.992 | locus YJL166W, strain qcr8, active compounds read low 0.985 | locus YJL168C, strain set2, active compounds read low 0.993 | locus YJL187C, strain SWE1 (second series), active compounds read low 1.01 | locus YJL187C, strain SWE1, active compounds read low 1.01 | locus YJR043C, strain POL32, active compounds read low 0.984 | locus YJR066W, strain TOR1, active compounds read low 0.993

Reference: PubChem BioAssay AID1159580 (chemical genetic matrix, 2015)
